The text below walks through data of the supplement of paper PMC6555819.

In one experiment the test system is LXRa homodimer (NR concentration 270 nM). The experiment in a line: PBM binding z-score (relative to random genomic background probes); higher = stronger binding; sequences stand for … in GC…GCGATTGACAGCGTAGAATGAAGG
An outline of the steps:
(§1)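 Custom Agilent 4×180K protein-binding microarrays carried double-stranded probes, each with a 34-nt variable region. These regions held direct-repeat seeds, single-nucleotide variants, half-site ablations and random human genomic background sequences. Ligand-free nuclear receptor dimers were incubated on the arrays for 1 h, antibodies against each partner (one per run) detected binding, and scanned fluorescence was regression-normalized. Binding z-scores take the random background probes as reference.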
CCTAGCAGGCCAGGGTCACACAAGCATTTCGCTT yielded a PBM binding z-score of -0.252.
Same read-out and setting: as for ATATGTAGGTTATGGGGTCATTCAGTTTGCGCAT, the figure is 3.61; as for ACTATTACTTGAGACGAGGGCAACCGATAGGTTG, 0.422.
Still for that read-out and setting: as for CCTACTGGGCCATCAAGTCATTGATATCAACGTT, the figure is -0.0812.
As to TCATAAAGGTAAAGGTGAAAGTCGAACGATATGA, the PBM binding z-score was -0.143.
The same measure, in the same setting: next, TCTGCTAGTTCAGTTGGTCAGCTAACGAGCTGCC: -0.708.
Consider TCATATATGTAAACAGGTGAAAGTCCGTAAGTTA, for which the PBM binding z-score was determined as 0.211.
For ATTTCTAGGTAACCAAGTTCAGTGAATGCCGAAC, the PBM binding z-score is 1.1.
ACTAGTTGGTCAGCTGACGTCACACACAATTCGG gave a PBM binding z-score of -0.224.
In turn, ACAGAAAGGTGAGTGAAGGTAACTCAGCTGGACG yielded a PBM binding z-score of -0.288.
The same measure, in the same setting: as for TCTAGTTGGTCACGGAGCTCACACACGACGGGTA, the figure is -0.438; as for ATCTCTAGGTAACCATGTTCAGTGAATGCCGAAC, 0.00917; as for AGTCAAAGTTCATCTAGGAAACGTAAGATATGCT, 4.88.
On the same count and under the same terms, as for TCTATTAGTTGAAGGGCAACCGCCGAGTCCGTTT, the figure is 0.578; as for TCAGATAGGTAAACAGGTGAAAGTCCGTAAGTTA, 0.121; as for CCGACTGGGGCATAAGGGTACCATAAGCCAGCCC, -0.527.
For ATATCTAGGTTAAGGGTCATTCAGGTTGGTTCGC, the PBM binding z-score was 3.85.
Same read-out and setting: as for TGTTGTAGATCAATAGAGGTTAAGAAAGTGCGCT, the figure is 1.16.
On to CCTAGTGGGTCAAGGTCACACACGCTATAGGTAC, for which the PBM binding z-score worked out at 1.16.
The same measure, in the same setting: as for ACTATGAGTTGACTTAGGGCAACCGATACGACGC, the figure is 0.2; as for GCTGCTAGGTCAATTGATGGTCAGCTAAAGCTCG, -0.0789.
The same measure, in the same setting: as for CCTACTGGGCCATTCAGAGGTCATTGGTCATATG, the figure is 7.04; as for TTACTAAGGTGAAAGGTCGTTGATGCACGCCTTG, 0.805; as for TCATATAAGTAAATGCTAGGTGAAAGTCCGATCT, 0.543.
For the sequence CGTCCAAGGTCAAAGGTCAGTGGAGAGATGACGG, the PBM binding z-score is 3.66.
The same measure, in the same setting: next, GGAACGAGGGCAAAGTTGCTAGCATCTGTCGACG: -0.512.
Still for that read-out and setting: next, CCTGCTAGGTGAATGGTCAGCTAAAGCAGCTCGC: -0.807; CGTCAAAGTTCAATTAAGGTAACGTAAAGCACGC: 3.51.
The same measure, in the same setting: as for ACTATTAGTTAACTTAGGGCAACCGATACGACGC, the figure is 0.294.
Regarding TCTGCTTGGTCAGTTGGTCAGCTAACGAGCTGCC, the PBM binding z-score is -1.02.
Take CCTAATGGGCCAAGGTCATTGATCAGTCAAAGCA: the PBM binding z-score was determined as 1.04.
As to ACTGGGAGGACAAAGGTCAGAGCTACGCCAGTGA, the PBM binding z-score is 2.01.
On the same count and under the same terms, as for GCGACTGGGGCAAAGCAGGTTACCAAAAGGTTGG, the figure is -0.168.
Sequence TCATATAGGTAAAGGTGAAAATCGAACGATATGA displayed a PBM binding z-score of -0.224.
On the same count and under the same terms, as for ATCTCTAGGTAACAAGTACAGTGAAAGAGAGGAC, the figure is 0.245; as for CCTCGGTGGACAGAAGGTCAGAGCTGTCCGCTTT, -0.089; as for GCTGCTAGGTCAGCTGATGGTCAGCTAAAGCTCG, -0.477.
For ACTAGTTCGTCAGCTGAGGTCACACACAATTCGG, the PBM binding z-score stood at 2.68.
The same measure, in the same setting: next, CCTACTGGGCCAAGAAAGGTCATTGATTCAGTGA: 4.12; TCTGCTAGGACAGTTGGTCAGCTAACGAGCTGCC: -0.541.

A further experiment has as its system LXRb:RXRa (NR concentration 270 nM, RXRa partner concentration 90 nM). The experiment is described as above. The method in brief:
as §1
In the case of CCTAGCAGGCCAGGGTCACACAAGCATTTCGCTT, the PBM binding z-score came out at 2.77.
ATATGTAGGTTATGGGGTCATTCAGTTTGCGCAT showed a PBM binding z-score of 5.55.
Turning to ACTATTACTTGAGACGAGGGCAACCGATAGGTTG, the PBM binding z-score came to 0.481.
In turn, CCTACTGGGCCATCAAGTCATTGATATCAACGTT gave a PBM binding z-score of 0.373.
As to TCATAAAGGTAAAGGTGAAAGTCGAACGATATGA, the PBM binding z-score amounted to 1.63.
On the same count and under the same terms, next, TCTGCTAGTTCAGTTGGTCAGCTAACGAGCTGCC: -0.52.
On the same count and under the same terms, next, TCATATATGTAAACAGGTGAAAGTCCGTAAGTTA: 1.51; ATTTCTAGGTAACCAAGTTCAGTGAATGCCGAAC: 0.544; ACTAGTTGGTCAGCTGACGTCACACACAATTCGG: 0.522.
Still for that read-out and setting: as for ACAGAAAGGTGAGTGAAGGTAACTCAGCTGGACG, the figure is 0.22; as for TCTAGTTGGTCACGGAGCTCACACACGACGGGTA, 0.0145.
The sequence ATCTCTAGGTAACCATGTTCAGTGAATGCCGAAC returned a PBM binding z-score of 0.435.
The same measure, in the same setting: next, AGTCAAAGTTCATCTAGGAAACGTAAGATATGCT: 3.9.
Still for that read-out and setting: as for TCTATTAGTTGAAGGGCAACCGCCGAGTCCGTTT, the figure is 0.586.
The same measure, in the same setting: next, TCAGATAGGTAAACAGGTGAAAGTCCGTAAGTTA: 0.939.
CCGACTGGGGCATAAGGGTACCATAAGCCAGCCC had a PBM binding z-score of -0.624.
In turn, ATATCTAGGTTAAGGGTCATTCAGGTTGGTTCGC came in with a PBM binding z-score of 4.75.
As to TGTTGTAGATCAATAGAGGTTAAGAAAGTGCGCT, the PBM binding z-score came out at 1.94.
For CCTAGTGGGTCAAGGTCACACACGCTATAGGTAC, the PBM binding z-score stood at 3.95.
Same read-out and setting: next, ACTATGAGTTGACTTAGGGCAACCGATACGACGC: 0.365.
On to GCTGCTAGGTCAATTGATGGTCAGCTAAAGCTCG, for which the PBM binding z-score was 1.47.
On to CCTACTGGGCCATTCAGAGGTCATTGGTCATATG, for which the PBM binding z-score turned out to be 3.5.
The same measure, in the same setting: as for TTACTAAGGTGAAAGGTCGTTGATGCACGCCTTG, the figure is 3.47; as for TCATATAAGTAAATGCTAGGTGAAAGTCCGATCT, 0.645.
CGTCCAAGGTCAAAGGTCAGTGGAGAGATGACGG displayed a PBM binding z-score of 6.84.
Still for that read-out and setting: next, GGAACGAGGGCAAAGTTGCTAGCATCTGTCGACG: 0.42.
The same measure, in the same setting: next, CCTGCTAGGTGAATGGTCAGCTAAAGCAGCTCGC: -0.625.
Same read-out and setting: next, CGTCAAAGTTCAATTAAGGTAACGTAAAGCACGC: 3.7; ACTATTAGTTAACTTAGGGCAACCGATACGACGC: 0.256; TCTGCTTGGTCAGTTGGTCAGCTAACGAGCTGCC: -0.763.
On to CCTAATGGGCCAAGGTCATTGATCAGTCAAAGCA, for which the PBM binding z-score stood at 2.93.
Turning to ACTGGGAGGACAAAGGTCAGAGCTACGCCAGTGA, the PBM binding z-score was determined as 4.
Same read-out and setting: as for GCGACTGGGGCAAAGCAGGTTACCAAAAGGTTGG, the figure is 0.19.
Still for that read-out and setting: as for TCATATAGGTAAAGGTGAAAATCGAACGATATGA, the figure is 1.35.
Same read-out and setting: as for ATCTCTAGGTAACAAGTACAGTGAAAGAGAGGAC, the figure is -0.0374.
As for CCTCGGTGGACAGAAGGTCAGAGCTGTCCGCTTT, the PBM binding z-score was determined as 0.847.
For GCTGCTAGGTCAGCTGATGGTCAGCTAAAGCTCG, the PBM binding z-score turned out to be 0.0658.
In the case of ACTAGTTCGTCAGCTGAGGTCACACACAATTCGG, the PBM binding z-score was 4.09.
The sequence CCTACTGGGCCAAGAAAGGTCATTGATTCAGTGA showed a PBM binding z-score of 3.8.
Consider TCTGCTAGGACAGTTGGTCAGCTAACGAGCTGCC, for which the PBM binding z-score was -0.91.
